Measured values taken from PubChem BioAssay AID602293 (National Center for Advancing Translational Sciences (NCATS), 2012).
Screen size: about 1,300 compounds; about 30 (2%) were called active. Not shown: some 10% with an inconclusive outcome. This is one part of a sample in which actives are shown more often than they occur. Calls follow the shape of the dose curve; as a rule, active = well fitted inhibition curve with a large enough effect; inconclusive = small, poorly fitted or top-dose-only effect; inactive = flat fitted curve, though single readings scatter.

Assay: qHTS for antagonists of the Thyroid Stimulation Hormone Receptor: Hit Validation in HTRF Activity in a Luteinizing Hormone Receptor Cell Line
Conditions: LHR-expressing cell line, cAMP HTRF, antagonist mode; series mostly up to 58 µM
In short: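 Counter-screen on LH receptor–transfected HEK 293 cells: 30 min compound exposure at room temperature in medium containing 100 uM RO 20-1724 phosphodiesterase inhibitor. Cellular cAMP read by competitive HTRF after lysis with d2-cAMP and anti-cAMP antibody (330 nm excitation; 615/660 nm emission).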

Potency, inactive:
CCCCCCSc1ccc(-c2nc3ccc(Cl)cn3c2NCCCC)cc1OC
Cc1ccc2cccc(Oc3ncnc4scc(-c5ccccc5)c34)c2n1
COc1cc(/C=N/OCC(=O)NC23CC4CC(CC(C4)C2)C3)ccc1OCc1ccccc1
CCCCOc1ncnc2c1[nH]c1ccccc12
COc1ccc(CN(C)C(=O)COC(=O)c2ccc(-c3ccccc3)cc2)c(OC)c1OC
CSc1nnc(C(C)(C)C)c(=O)n1/N=C/c1c(O)ccc2ccccc12
O=C(Nc1nc(-c2ccc(Cl)cc2Cl)cs1)c1ccc(OCC2CCCO2)cc1 (stereo not given)
CCOc1cc(C(=S)N2CCOCC2)ccc1OC(=O)c1ccccc1
Nc1nc(SCc2ccccc2Cl)ns1
COc1cccc(-c2nc(-c3ccc(NC(=O)c4cccnc4)cc3)no2)c1
CCSc1nsc(NC(=O)Nc2cccc(OC)c2)n1
O=C(N1CCN=C1SCc1cccnc1)C12CC3CC(CC(C3)C1)C2
COc1cc2sc3ccc(-c4ccc(CN5CCOCC5)cc4)cc3c(=O)c2cc1OC
O=S(=O)(Nc1cccc(-c2cn3cccnc3n2)c1)c1ccc(-c2ccccc2)cc1
CCn1nc([N+](=O)[O-])c(C(C#N)c2nc3cc(C(F)(F)F)ccc3s2)c(Cl)c1=O (stereo not given)
N#C/C(=N\Nc1cccc([N+](=O)[O-])c1)C(=O)c1ccc(Br)cc1
CC(C)C[C@H](N)c1nnc(S(=O)(=O)Cc2ccc(F)cc2)o1
O=C(NC(Nc1nc2ccc([N+](=O)[O-])cc2s1)(C(F)(F)F)C(F)(F)F)c1cccnc1
Cc1c(Cl)sn(-c2ccc(Cl)cc2)c1=O
CC(C)N(Cc1ccccc1)C(=O)COC(=O)c1cnc(Cl)c(Cl)c1
O=C(Nc1ccc(Cl)c(Cl)c1)Nc1ccccc1O
CC1CCN(c2ccccc2NC(=O)c2cc([N+](=O)[O-])ccc2N2CCOCC2)CC1
CCOC(=O)c1sc(NC(=O)CSc2n[nH]c(-c3ccncc3)n2)c(C#N)c1C
COc1cc2cnc(-c3ccccc3)c(-c3ccc(C#N)cc3)c2cc1OC
Cc1cc(OCc2cc(C(=O)N(C)C(C)c3ccccn3)no2)cc(C)c1Cl (stereo not given)
